Test results as given in the supplement of paper PMC3484114.
± gives the standard deviation.

The compounds below were run on OVCAR-3-derived ovarian cancer stem-like cells (spheroids) (assay: cell growth relative to untreated control; higher = more growth (less inhibition)). Details: 2.29 µM; 96 h.
In short: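 Stem-like cells derived from OVCAR-3 spheroids were dissociated with trypsin and seeded at 50,000 cells/mL in stem cell medium in ultra-low attachment 96-well plates, then preincubated for 24 h. Each compound was added at 2.29 uM to 4 replicate wells and left for 96 h at 37°C, 5% CO2. Viability came from TOX8 resazurin fluorescence (ex 560/em 590 nm) read after 4 h. Percent growth was expressed relative to untreated wells, after blank subtraction and removal of outliers by the Grubbs test.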

Row | SMILES | cell growth
1 | C[C@@H]1C[C@H]2OC(=O)[C@@]3(C)CCC[C@@](C)([C@@H]23)[C@@]1(O)CCc1ccoc1 | 59.6 ± 12%
2 | COc1ccc2c(NCCCCCCNc3c4ccccc4nc4cc(OC)ccc34)c3ccccc3nc2c1 | 13.9 ± 5.5%
3 | CCN1/C(=C\C(C)=C\c2sc3ccccc3[n+]2CC)Sc2ccccc21 | 31.4 ± 6.9%
4 | O=C1C2=Nc3ccccc3C(O)N2c2ccccc21 (stereo not given) | 91 ± 12%
5 | CC12CC(Br)(Br)C(=O)C3C1CCCC32 | 159 ± 19%
6 | CC(C)c1ccc2nc3ccc(C(=O)NCCN(C)C)cn3c(=O)c2c1 | 79.4 ± 21%
7 | CCCCC(/C=N/N=C(N)N)CC.Cc1cc(O)c(C(C)C)cc1S(=O)(=O)O | 91.8 ± 17%
8 | CN(C)c1ccc(/C=C/C(=O)c2ccccc2)cc1Br | 114 ± 9.2%
9 | CN(C)C(=S)/N=c1\ss/c(=N\C(=S)N(C)C)n1-c1ccc2c(c1)OCO2 | 76.4 ± 5.8%
10 | CCCCS(=N)(=O)CCC(N)C(=O)O (stereo not given) | 86.6 ± 8.1%
11 | Oc1ccc2ccccc2c1N=Nc1cccc2ccccc12 | 82.9 ± 12%
12 | COc1ccc(/C=C2\CCCc3ccccc3C2=O)cc1 | 54.4 ± 10%
13 | COc1ccc2cc3[n+](cc2c1OC)CCc1cc2c(cc1-3)OCO2 | 57.3 ± 7.4%
14 | CN(C)/N=N/c1nc[nH]c1C(N)=O | 164 ± 14%
15 | NC(=O)C#CC(N)=O | 55.9 ± 13%
16 | CCCCCCC1CC(=O)C1(Cl)Cl (stereo not given) | 104 ± 16%
17 | NC(N)=NCCCS(=O)(=O)Nc1ccc(Nc2c3ccccc3nc3cc([N+](=O)[O-])ccc23)cc1 | 127 ± 32%
18 | C=CC(=O)N1C/C(=C\c2ccc(Cl)cc2)C(=O)/C(=C/c2ccc(Cl)cc2)C1 | 59.7 ± 22%
19 | N#Cc1ccccc1NC(=O)C(=O)C(C(=O)c1ccccc1F)C1OC(=O)c2ccccc21 (stereo not given) | 98.8 ± 24%
20 | O=C1c2ccccc2-c2c1c1ccccc1c(=O)n2Cc1ccccc1 | 86.2 ± 51%

Row | SMILES | cell growth
21 | CCOC(=O)C(C)NC(=O)N(C)C12CC3CC(CC(C3)C1)C2 (stereo not given) | 8 ± 3.5%
22 | CC(=O)Nc1ccc(-c2nc3ccccc3s2)cc1 | 171 ± 32%
23 | Cc1ccccc1NC(=O)C(=O)C(C(=O)c1ccccc1F)C1OC(=O)c2ccccc21 (stereo not given) | 94.9 ± 13%
24 | Cc1cc(C)c(NC(=O)/C=C/c2ccccc2)c(C)c1 | 89.7 ± 13%
25 | C[C@H]1O[C@@H](c2ccc3c(c2O)C(=O)C2=C(C3=O)[C@@]3(O)C(=O)C[C@](C)(O)C[C@@]3(O)C=C2)C[C@@H](O)[C@@H]1O | 62.7 ± 8.2%
26 | O=C1C=C(NCCc2ccccc2)c2ccccc2C1=O | 57.3 ± 10%
27 | O=C1NC(c2cccc3ccccc23)Nc2ccc(Cl)cc21 (stereo not given) | 99.5 ± 9.1%
28 | O=C1c2ccccc2C(=O)C1C(c1ccc([N+](=O)[O-])cc1)C1C(=O)c2ccccc2C1=O | 83.3 ± 24%
29 | O=C(O)c1ccccc1-c1ccccc1C(=O)Nc1ccc2c(c1)Cc1ccccc1-2 | 80.8 ± 29%
30 | O=C1C=C(Nc2ccccc2C(=O)CC(=O)C(=O)Nc2ccc(Cl)cc2)c2ccccc2C1=O | 49.4 ± 15%
31 | Nc1ccc2c(c1)CN1C(=O)c3ccccc3C1=N2 | 72.9 ± 5.6%
32 | O=C(CC1(O)C(=O)Nc2c(Cl)cc(Cl)cc21)c1cccc([N+](=O)[O-])c1 (stereo not given) | 88.1 ± 30%
33 | COc1cc2c(cc1Oc1ccc(OC)c3c1CC1c4c(cc(OC)c(OC)c4-3)CCN1C)CC1c3c(cc(OC)c(OC)c3-2)CCN1C (stereo not given) | 101 ± 11%
34 | C/C=C(\CCC1NCCc2c1[nH]c1ccccc21)[Si](C)(C)C (stereo not given) | 86.5 ± 9.4%
35 | CO[C@H]1C[C@@H]2CC[C@@H](C)[C@@](O)(O2)C(=O)C(=O)N2CCCC[C@H]2C(=O)O[C@H]([C@H](C)C[C@@H]2CC[C@@H](O)[C@H](OC)C2)CC(=O)[C@H](C)/C=C(\C)[C@@H](O)[C@@H](OC)C(=O)[C@H](C)C[C@H](C)/C=C/C=C/C=C/1C | 97 ± 21%
36 | COc1ccccc1/C=C1\Sc2scc(-c3cccc([N+](=O)[O-])c3)[n+]2C1=O | 128 ± 18%
37 | Cc1ccc(S(=O)(=O)NC(=O)NC2=NC(C)(C)N(c3ccc(Cl)c(Cl)c3)C(N)=N2)cc1 | 84.1 ± 23%
38 | CC1=CC(=O)c2ccccc2C1=O | 89.6 ± 9.4%
39 | C/C(=N\NC(=S)N1CCC1)c1ccccn1 | 20.6 ± 4%
40 | COC(=O)[C@@]12OC[C@]34[C@H]([C@@H](O)[C@@H]1O)[C@@]1(C)CC(=O)C(O)=C(C)[C@@H]1C[C@H]3OC(=O)[C@H](OC(=O)C=C(C)C)[C@@H]24 | 18.5 ± 3.1%
